PubChem BioAssay (Tox21)
Values joined by “and” are separate entries in the source; they are usually repeats but may differ in a detail not shown here. Equal values may be shown once. Inconclusive results are not listed. Some structures have more than one record in an assay (separate samples or runs), and their calls can disagree. Active and inactive are the calls of the source. Unless noted, calls come from the whole dose curve; as a rule, active = well fitted curve in the direction sought with a large enough effect in the repeat runs; inconclusive = weak or mixed curves; inactive = no such curve, though single readings can be large; an effect the other way counts as inactive or inconclusive.

Assays:
[1] = qHTS assay to identify aromatase inhibitors - cell viability counter screen (AID 743084);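 note: cells stimulated with testosterone during compound exposure; nearly all actives have a fitted effect of over 55% in size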; note: potency is the fitted concentration of half-maximal effect
[2] = target: Aryl hydrocarbon receptor (Homo sapiens) (UniProt P35869); assay: qHTS assay to identify small molecule that activate the aryl hydrocarbon receptor (AhR) signaling pathway (AID 743085); note: nearly all actives have a fitted effect of over 15% in size; note: potency is the fitted concentration of half-maximal effect;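 for activation: HG2L7.5c1 human HepG2 liver cells with stably integrated DRE-driven firefly reporter; series mostly up to about 70 µM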
Chain of Aryl hydrocarbon receptor (Homo sapiens) (P35869 whole entry, looked up): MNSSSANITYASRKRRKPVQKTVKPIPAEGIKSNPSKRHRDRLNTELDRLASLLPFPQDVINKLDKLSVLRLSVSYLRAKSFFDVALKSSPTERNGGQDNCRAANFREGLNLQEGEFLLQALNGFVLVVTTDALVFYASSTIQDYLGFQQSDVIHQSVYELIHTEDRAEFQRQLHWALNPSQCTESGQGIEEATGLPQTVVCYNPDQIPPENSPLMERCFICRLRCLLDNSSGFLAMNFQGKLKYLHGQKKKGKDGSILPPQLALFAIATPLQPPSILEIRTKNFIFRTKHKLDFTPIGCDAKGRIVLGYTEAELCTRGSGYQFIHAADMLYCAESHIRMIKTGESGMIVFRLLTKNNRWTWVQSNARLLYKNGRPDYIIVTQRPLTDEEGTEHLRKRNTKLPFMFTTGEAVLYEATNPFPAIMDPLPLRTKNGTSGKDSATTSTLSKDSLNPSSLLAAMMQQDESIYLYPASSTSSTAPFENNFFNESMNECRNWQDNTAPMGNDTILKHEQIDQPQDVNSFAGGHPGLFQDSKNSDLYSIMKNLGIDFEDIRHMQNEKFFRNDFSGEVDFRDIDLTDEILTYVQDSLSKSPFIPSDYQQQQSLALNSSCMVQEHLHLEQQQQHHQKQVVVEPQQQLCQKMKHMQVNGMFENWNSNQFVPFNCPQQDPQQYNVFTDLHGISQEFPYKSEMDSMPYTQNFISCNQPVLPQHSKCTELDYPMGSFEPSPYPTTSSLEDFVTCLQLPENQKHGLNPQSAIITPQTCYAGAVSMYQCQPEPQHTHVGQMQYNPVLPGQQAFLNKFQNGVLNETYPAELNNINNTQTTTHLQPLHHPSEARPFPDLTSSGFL
Summary of the method: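 Luminescence read-out: ONE-Glo reagent, 30 min at room temperature, in HG2L7.5c1 HepG2 reporter cells treated 24 h at 37C. Viability was measured beforehand by CellTiter-Fluor fluorescence after 30 min at 37C.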

[3] = qHTS assay to identify small molecule that activate the aryl hydrocarbon receptor (AhR) signaling pathway - cell viability counter screen (AID 743086); note: nearly all actives have a fitted effect of over 45% in size; note: potency is the fitted concentration of half-maximal effect;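 for viability change, negative = cytotoxic: HepG2 liver cells carrying the AhR DRE luciferase reporter; series mostly up to about 70 µM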
Summary of the method: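 HepG2-AhR-luc (HG2L7.5c1) cells, 4000/well, were preincubated 5 h at 37C, exposed to compound in qHTS format for 24 hr at 37C, then given CellTiter-Fluor for 30 min; viability was read as fluorescence in the reporter wells.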

[4] = target: Peroxisome proliferator-activated receptor gamma (Homo sapiens) (UniProt P37231); assay: qHTS assay to identify small molecule agonists of the peroxisome proliferator-activated receptor gamma (PPARg) signaling pathway (AID 743094; active = well fitted activation curve with a large enough effect in the signal ratio in the repeat runs, not every such curve was filed as active; the % refers to the signal ratio; note: potency is the fitted concentration of half-maximal effect)
Chain of Peroxisome proliferator-activated receptor gamma (Homo sapiens) (P37231 whole entry, looked up): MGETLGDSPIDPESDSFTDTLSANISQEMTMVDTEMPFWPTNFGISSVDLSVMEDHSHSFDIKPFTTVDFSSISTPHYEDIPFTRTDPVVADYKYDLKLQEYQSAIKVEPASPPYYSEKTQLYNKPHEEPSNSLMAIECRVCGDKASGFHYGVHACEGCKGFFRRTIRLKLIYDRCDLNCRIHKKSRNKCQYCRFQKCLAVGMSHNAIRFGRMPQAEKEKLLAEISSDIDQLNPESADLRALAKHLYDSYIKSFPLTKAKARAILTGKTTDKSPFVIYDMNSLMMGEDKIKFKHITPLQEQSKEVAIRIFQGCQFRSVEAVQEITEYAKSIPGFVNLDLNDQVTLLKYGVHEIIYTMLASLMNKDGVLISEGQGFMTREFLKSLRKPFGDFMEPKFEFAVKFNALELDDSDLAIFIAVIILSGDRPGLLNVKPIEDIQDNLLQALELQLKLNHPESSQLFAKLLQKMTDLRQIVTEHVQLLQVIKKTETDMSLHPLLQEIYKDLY
Summary of the method: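 GeneBLAzer PPARg UAS-bla HEK293H cells were plated, rested 5 h, then exposed to compounds for 17 h at 37C. Beta-lactamase activity was read by LiveBLAzer B/G FRET substrate fluorescence after 1 h at room temperature.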

[5] = qHTS assay for small molecule agonists of the antioxidant response element (ARE) signaling pathway - cell viability counter screen (AID 743203; calls by dose curve; note: nearly all actives have a fitted effect of over 55% in size; note: potency is the fitted concentration of half-maximal effect)
Summary of the method: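 ARE-bla HepG2 cells were plated, rested 5 h at 37C/5% CO2, then exposed to compounds in DMSO for 16 h. Viability was read as CellTiter-Glo luminescence after 30 min at room temperature, in the same wells as the ARE screen.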

[6] = qHTS assay for small molecule activators of the heat shock response signaling pathway - cell viability counter screen (AID 743209); note: nearly all actives have a fitted effect of over 50% in size
Summary of the method: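 HSE-bla HeLa cells plated overnight, then exposed to Tox21 compounds (23 nL in DMSO) for 5 h at 37 C. After the bla reporter read, CellTiter-Glo was added in the same wells and luminescence read after 30 min at room temperature.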

[7] = qHTS assay for small molecule activators of the heat shock response signaling pathway (AID 743210; active = well fitted activation curve with a large enough effect in the signal ratio in the repeat runs, with a control signal flat, not every such curve was filed as active; the % refers to the signal ratio; note: potency is the fitted concentration of half-maximal effect; for activation: series mostly up to about 63 µM)
Summary of the method: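 HSE-bla HeLa cells (beta-lactamase reporter under heat shock response elements) were exposed to compounds for 5 h at 37 C, then loaded with LiveBLAzer B/G FRET substrate for 2.5 h at room temperature before fluorescence reading.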

[8] = qHTS assay to identify small molecule antagonists of the peroxisome proliferator-activated receptor gamma (PPARg) signaling pathway - cell viability counter screen (AID 743194); note: nearly all actives have a fitted effect of over 55% in size
Summary of the method: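 PPARg-UAS-bla HEK293H cells were plated, rested 5 h at 37 C, then treated with compounds plus rosiglitazone (50 nM final) for 17 h at 37 C; viability was then read by CellTiter-Glo luminescence after 30 min at room temperature.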

[9] = qHTS assay for small molecule agonists of the antioxidant response element (ARE) signaling pathway (AID 743202; active = well fitted activation curve with a large enough effect in the signal ratio in the repeat runs, not every such curve was filed as active; the % refers to the signal ratio; note: potency is the fitted concentration of half-maximal effect)
Summary of the method: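 Read-out: LiveBLAzer B/G FRET substrate fluorescence after 2 h at room temperature, following 16 h compound treatment at 37 C of HepG2 cells carrying an ARE-driven beta-lactamase reporter.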

[10] = target: Peroxisome proliferator-activated receptor gamma (Homo sapiens) (UniProt P37231); assay: qHTS assay to identify small molecule antagonists of the peroxisome proliferator-activated receptor gamma (PPARg) signaling pathway (AID 743191; calls by dose curve; note: nearly all actives have a fitted effect of over 30% in size; note: potency is the fitted concentration of half-maximal effect)
Summary of the method: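 GeneBLAzer PPARg UAS-bla HEK293H cells carrying a UAS-driven beta-lactamase reporter were plated at 3000 cells/well, preincubated 5 h at 37C, then given compound for 17 h at 37C; LiveBLAzer B/G FRET substrate was read after 1 h at room temperature.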
% is set by controls: 0 for no effect and ±100 for the full control effect.

C[C@@H]1C[C@H]2O[C@@]3(O[C@@H]2C(C)(C)O)[C@H](O)[C@@]2(C)[C@@H]4CC[C@H]5C(C)(C)[C@@H](O[C@@H]6OC[C@@H](O)[C@H](O)[C@H]6O)CC[C@@]56C[C@@]46CC[C@]2(C)[C@@H]13
inactive: Potency [1] | Potency [2] | Potency [3] | Potency [4] | Potency [5] | Potency [6] | Potency [7]

CC1=CC[C@H](C(C)C)C=C1
inactive: Potency [1] | Potency [2] | Potency [3] | Potency [4] | Potency [8] | Potency [5] | Potency [7]

COc1cc(C(=O)OCCCN2CCCN(CCCOC(=O)c3cc(OC)c(OC)c(OC)c3)CC2)cc(OC)c1OC
inactive: Potency [2] | Potency [3] | Potency [8] | Potency [5] | Potency [6] | Potency [7]
active: Potency [1] 8.41 µM

CC/C=C\CCOC(=O)CC
inactive: Potency [1] | Potency [2] | Potency [3] | Potency [8] | Potency [5] | Potency [6] | Potency [7]

C=CC(=O)OCCOc1ccccc1
inactive: Potency [1] | Potency [2] | Potency [3] | Potency [8] | Potency [9] | Potency [5]

CCOc1ccc(O)cc1
inactive: Potency [1] | Potency [2] | Potency [3] | Potency [10] | Potency [8] | Potency [5] | Potency [6] | Potency [7]

CC(=O)OC[C@H]1O[C@@H](n2ncc(=O)[nH]c2=O)[C@H](OC(C)=O)[C@@H]1OC(C)=O
inactive: Potency [1] | Potency [2] | Potency [3] | Potency [8] | Potency [5] | Potency [7]
active: Potency [10] 841 nM

COc1ccc(S(=O)(=O)N2C(=O)[C@@](c3ccccc3OC)(N3C[C@H](O)C[C@H]3C(=O)N(C)C)c3cc(Cl)ccc32)c(OC)c1
active: Potency [1] 30.6 µM | Potency [3] 30.6 µM
inactive: Potency [2] | Potency [4] | Potency [6] | Potency [7]

OCc1cc(C(O)CNCCCCCCOCCCCc2ccccc2)ccc1O (stereo not given)
26.6 µM (active) and inactive: Potency [2]
inactive: Potency [10] | Potency [8] | Potency [6] | Potency [7]
active: Potency [1] 11.9 µM and 9.44 µM | Potency [3] 26.6 µM and 13.3 µM

C=C(C)C(=O)OCCOCC
inactive: Potency [1] | Potency [2] | Potency [3] | Potency [4] | Potency [9] | Potency [5] | Potency [6] | Potency [7]

Clc1ccc(Cn2c(CN3CCCC3)nc3ccccc32)cc1
inactive: Potency [1] | Potency [2] | Potency [3] | Potency [4] | Potency [5] | Potency [6]

O=C(OCCCCCCOC(=O)c1ccccc1)c1ccccc1
active: Potency [7] 57.1 µM
inactive: Potency [1] | Potency [2] | Potency [3] | Potency [8] | Potency [5]

CCCCCCCCCOS(=O)(=O)O
inactive: Potency [1] | Potency [2] | Potency [3] | Potency [4] | Potency [5] | Potency [6] | Potency [7]

CCCCc1nc2cccnc2n1Cc1ccc(-c2ccccc2-c2nnn[nH]2)cc1
active: Potency [1] 54.5 µM | Potency [4] 5.49 µM
inactive: Potency [2] | Potency [3] | Potency [5] | Potency [6]

C=CCOc1ccccc1OCC(O)CNC(C)C (stereo not given)
inactive: Potency [1] | Potency [2] | Potency [3] | Potency [4] | Potency [5] | Potency [6] | Potency [7]

COc1cccc(N(C)C(=S)Oc2ccc3c(c2)CCCC3)n1
inactive: Potency [1] | Potency [2] | Potency [3] | Potency [8] | Potency [5]

CC1=CC=C(C(C)C)CC1
inactive: Potency [1] | Potency [2] | Potency [3] | Potency [4] | Potency [9] | Potency [5] | Potency [6] | Potency [7]

CCCCCCCCCCCCCCCCOS(=O)(=O)O
inactive: Potency [1] | Potency [2] | Potency [3] | Potency [4] | Potency [8] | Potency [6]

CC(=O)[O][Al]
inactive: Potency [1] | Potency [2] | Potency [3] | Potency [8] | Potency [9] | Potency [5] | Potency [6]

CN(Cc1ccc(C(C)(C)C)cc1)Cc1cccc2ccccc12
inactive: Potency [1] | Potency [2] | Potency [3] | Potency [4] | Potency [9] | Potency [5] | Potency [6] | Potency [7]

CN(C)c1ccc(C(c2ccccc2)c2ccc(N(C)C)cc2)cc1
inactive: Potency [1] | Potency [2] | Potency [3] | Potency [9] | Potency [5] | Potency [6] | Potency [7]

CCCCCCCCCc1ccc(OCCOCCO)cc1
inactive: Potency [2] | Potency [4] | Potency [5]
active: Potency [1] 21.1 µM and 22.8 µM | Potency [9] 1.62 µM

c1ccc(C(O[C@H]2CCCN(CCc3ccc4c(c3)OCO4)C2)c2ccccc2)cc1
active: Potency [2] 26.6 µM
inactive: Potency [1] | Potency [3] | Potency [8] | Potency [6]

CCCCC(=O)OCC(=O)[C@H]1[C@H](C)C[C@H]2[C@@H]3C[C@H](F)C4=CC(=O)C=C[C@]4(C)[C@@]3(F)[C@@H](O)C[C@@]21C
inactive: Potency [1] | Potency [2] | Potency [4] | Potency [9] | Potency [5] | Potency [6]

Brc1c2ccccc2c(Br)c2ccccc12
active: Potency [4] 1.98 µM
inactive: activity change, negative = cytotoxicity [1] 12.2% [at 8.47 µM] | viability change, negative = cytotoxic [3] -2.96% [at 8.47 µM] | activity change, negative = cytotoxicity [8] 7.41% [at 5.95 µM] | viability change, negative = cytotoxic [5] 3.8% [at 8.36 µM] | activity change, negative = cytotoxicity [6] 2.9% [at 5.95 µM]

O=C(Nc1ccc(S(=O)(=O)N2CCOCC2)cc1)c1cc(Cl)ccc1NS(=O)(=O)c1ccc(Cl)s1
active: Potency [5] 13.3 µM
inactive: Potency [1] | Potency [2] | Potency [3] | Potency [6]
